# Results as given in ChEMBL document CHEMBL3988442, “University of Dundee, Small-Polar-MMV Screening Library” (2021).
# For part of these data: Measured potencies and affinities stand elsewhere.
# Tests used:
# Parameters in all cases: scale not given: direction of the effect not stated beside the values
# [1] = molecular target: Protein translocase subunit SecA (Escherichia coli (strain K12)) (UniProt P10408); assay: Assay to Identify E. coli SecA ATPase Inhibitors; assay type: functional; conditions: 30 µM
# Sequence of Protein translocase subunit SecA (Escherichia coli (strain K12)) (P10408 whole entry): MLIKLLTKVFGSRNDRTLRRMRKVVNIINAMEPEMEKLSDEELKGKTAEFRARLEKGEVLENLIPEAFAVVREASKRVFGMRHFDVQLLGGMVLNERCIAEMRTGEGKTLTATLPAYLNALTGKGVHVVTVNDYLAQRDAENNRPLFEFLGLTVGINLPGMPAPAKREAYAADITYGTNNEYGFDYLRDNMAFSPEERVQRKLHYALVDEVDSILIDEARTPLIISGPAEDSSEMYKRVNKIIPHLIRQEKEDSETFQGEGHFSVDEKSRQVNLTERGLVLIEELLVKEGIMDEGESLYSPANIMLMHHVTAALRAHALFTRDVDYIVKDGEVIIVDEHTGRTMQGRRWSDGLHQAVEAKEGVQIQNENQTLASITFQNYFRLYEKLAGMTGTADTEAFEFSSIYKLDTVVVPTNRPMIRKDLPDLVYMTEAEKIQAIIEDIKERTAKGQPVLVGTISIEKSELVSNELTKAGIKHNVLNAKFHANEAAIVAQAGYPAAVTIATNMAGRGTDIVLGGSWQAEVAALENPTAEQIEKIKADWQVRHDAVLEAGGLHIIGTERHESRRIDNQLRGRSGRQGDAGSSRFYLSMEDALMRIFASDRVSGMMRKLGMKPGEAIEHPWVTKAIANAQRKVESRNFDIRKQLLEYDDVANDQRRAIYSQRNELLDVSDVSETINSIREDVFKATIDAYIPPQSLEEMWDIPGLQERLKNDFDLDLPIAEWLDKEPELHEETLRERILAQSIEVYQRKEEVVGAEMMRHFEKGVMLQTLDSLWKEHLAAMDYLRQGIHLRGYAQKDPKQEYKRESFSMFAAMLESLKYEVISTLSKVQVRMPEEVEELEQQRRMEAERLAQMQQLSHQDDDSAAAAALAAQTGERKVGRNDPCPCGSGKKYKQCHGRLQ
# [2] = molecular target: T1, Ubiquitin-activating enzyme e1, putative (Leishmania donovani (strain BPK282A1)) (UniProt E9BSI1); assay: Leishmania donovani Ubiquitin Activating Enzyme (LdE1); assay type: functional; conditions: 30 µM
# T1 sequence (whole entry): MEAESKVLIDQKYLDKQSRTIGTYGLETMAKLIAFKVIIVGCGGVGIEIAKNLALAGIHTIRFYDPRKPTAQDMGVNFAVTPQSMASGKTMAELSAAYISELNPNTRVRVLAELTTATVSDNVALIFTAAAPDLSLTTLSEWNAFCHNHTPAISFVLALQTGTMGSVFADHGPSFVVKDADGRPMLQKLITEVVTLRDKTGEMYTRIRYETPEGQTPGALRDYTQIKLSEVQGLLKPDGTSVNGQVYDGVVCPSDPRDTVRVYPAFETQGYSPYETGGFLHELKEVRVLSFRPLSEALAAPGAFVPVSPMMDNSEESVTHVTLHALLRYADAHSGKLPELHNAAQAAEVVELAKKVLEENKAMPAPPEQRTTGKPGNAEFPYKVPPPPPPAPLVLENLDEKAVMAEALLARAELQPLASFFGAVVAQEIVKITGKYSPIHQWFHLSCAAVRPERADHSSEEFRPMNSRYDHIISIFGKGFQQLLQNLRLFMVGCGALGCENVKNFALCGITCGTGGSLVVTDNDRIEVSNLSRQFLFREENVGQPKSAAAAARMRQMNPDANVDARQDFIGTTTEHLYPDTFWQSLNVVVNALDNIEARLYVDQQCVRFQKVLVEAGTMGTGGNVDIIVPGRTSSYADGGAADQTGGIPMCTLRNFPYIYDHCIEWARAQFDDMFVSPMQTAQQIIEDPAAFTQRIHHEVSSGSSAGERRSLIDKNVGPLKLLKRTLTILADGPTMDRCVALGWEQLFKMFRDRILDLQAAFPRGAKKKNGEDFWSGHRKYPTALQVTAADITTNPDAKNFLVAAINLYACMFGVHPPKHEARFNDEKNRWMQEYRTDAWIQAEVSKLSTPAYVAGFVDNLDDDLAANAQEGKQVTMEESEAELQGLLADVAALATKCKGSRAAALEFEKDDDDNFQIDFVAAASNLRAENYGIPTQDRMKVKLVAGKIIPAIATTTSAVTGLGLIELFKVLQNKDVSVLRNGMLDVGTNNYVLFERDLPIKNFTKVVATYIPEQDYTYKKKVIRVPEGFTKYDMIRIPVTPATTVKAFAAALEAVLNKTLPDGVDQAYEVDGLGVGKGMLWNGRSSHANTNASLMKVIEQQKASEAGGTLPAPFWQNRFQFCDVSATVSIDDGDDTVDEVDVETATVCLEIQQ
# [3] = molecular target: Sialic acid-binding Ig-like lectin 9 (Homo sapiens) (UniProt Q9Y336); assay: Hs-Siglec9 ALPHAscreen SOP 20170721; conditions: 10 µM
# Sequence of Sialic acid-binding Ig-like lectin 9 (Homo sapiens) (Q9Y336 whole entry): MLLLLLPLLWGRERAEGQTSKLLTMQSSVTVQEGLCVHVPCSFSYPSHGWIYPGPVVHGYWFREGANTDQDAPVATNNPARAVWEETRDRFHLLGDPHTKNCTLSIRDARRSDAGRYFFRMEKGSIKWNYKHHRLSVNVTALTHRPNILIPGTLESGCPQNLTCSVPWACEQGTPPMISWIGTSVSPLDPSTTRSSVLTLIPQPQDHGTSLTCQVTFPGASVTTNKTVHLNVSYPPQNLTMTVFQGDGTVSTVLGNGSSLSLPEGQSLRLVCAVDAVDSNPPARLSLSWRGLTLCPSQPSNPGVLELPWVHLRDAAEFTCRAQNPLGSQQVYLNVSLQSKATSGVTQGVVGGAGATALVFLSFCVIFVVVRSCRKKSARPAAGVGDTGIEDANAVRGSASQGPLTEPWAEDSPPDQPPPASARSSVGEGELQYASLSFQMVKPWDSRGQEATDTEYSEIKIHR
# [4] = tested on: Trypanosoma cruzi; assay: Trypanosoma cruzi phosphomannomutase and mannose-1-phosphate guanylyltransferase assay; assay type: functional; conditions: 10 µM
# [5] = molecular target: T2, Arginase-2, mitochondrial (Homo sapiens) (UniProt P78540); assay: in vitro enzyme assay to detect the production of urea directly proportional to the activity of Arginase II; assay type: functional; conditions: 33.3 µM; also: in the data most compounds retested in dose-response had high values
# T2 sequence (whole entry): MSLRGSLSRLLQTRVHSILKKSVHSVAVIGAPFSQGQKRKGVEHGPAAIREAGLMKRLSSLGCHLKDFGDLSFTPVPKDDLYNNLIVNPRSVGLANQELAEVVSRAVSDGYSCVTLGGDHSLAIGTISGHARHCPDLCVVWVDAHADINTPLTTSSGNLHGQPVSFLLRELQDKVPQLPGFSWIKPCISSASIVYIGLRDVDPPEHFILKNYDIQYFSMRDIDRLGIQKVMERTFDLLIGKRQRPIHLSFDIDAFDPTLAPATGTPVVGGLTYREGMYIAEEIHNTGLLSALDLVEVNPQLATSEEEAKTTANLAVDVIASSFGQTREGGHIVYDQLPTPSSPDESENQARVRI
# [6] = molecular target: T3, Proteasome subunit beta (Trypanosoma cruzi) (UniProt O96673); assay: Trypanosoma cruzi proteasome chymotrypsin-like activity (TcProtChymo) assay.; also: in the data most compounds retested in dose-response had high values; assay type: functional; conditions: 9.37 µM
# T3 sequence (whole entry): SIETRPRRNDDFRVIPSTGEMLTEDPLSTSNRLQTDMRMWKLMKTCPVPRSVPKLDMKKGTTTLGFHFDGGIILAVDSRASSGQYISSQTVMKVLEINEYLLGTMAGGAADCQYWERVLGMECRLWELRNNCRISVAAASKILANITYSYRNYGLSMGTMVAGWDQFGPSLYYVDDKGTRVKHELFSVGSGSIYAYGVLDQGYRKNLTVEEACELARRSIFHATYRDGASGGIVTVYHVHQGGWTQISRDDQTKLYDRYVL
# [7] = species: Homo sapiens; assay: To identify inhibition of the IFN signalling (Jak-Stat) pathway via expression of an eGFP reporter gene under the control of an IFN-stimulated response element (ISRE) containing MxA promoter.; assay type: functional; conditions: 30 µM
# [8] = molecular target: T4, Tyrosyl-tRNA synthetase, putative (Trypanosoma cruzi (strain CL Brener)) (UniProt Q4DSP6); assay: Trypanosoma cruzi tyrosyl tRNA synthetase (TcYRS) _High Tyrosine SOP; assay type: functional; conditions: 30 µM; also: in the data most compounds retested in dose-response had high values
# T4 sequence (whole entry): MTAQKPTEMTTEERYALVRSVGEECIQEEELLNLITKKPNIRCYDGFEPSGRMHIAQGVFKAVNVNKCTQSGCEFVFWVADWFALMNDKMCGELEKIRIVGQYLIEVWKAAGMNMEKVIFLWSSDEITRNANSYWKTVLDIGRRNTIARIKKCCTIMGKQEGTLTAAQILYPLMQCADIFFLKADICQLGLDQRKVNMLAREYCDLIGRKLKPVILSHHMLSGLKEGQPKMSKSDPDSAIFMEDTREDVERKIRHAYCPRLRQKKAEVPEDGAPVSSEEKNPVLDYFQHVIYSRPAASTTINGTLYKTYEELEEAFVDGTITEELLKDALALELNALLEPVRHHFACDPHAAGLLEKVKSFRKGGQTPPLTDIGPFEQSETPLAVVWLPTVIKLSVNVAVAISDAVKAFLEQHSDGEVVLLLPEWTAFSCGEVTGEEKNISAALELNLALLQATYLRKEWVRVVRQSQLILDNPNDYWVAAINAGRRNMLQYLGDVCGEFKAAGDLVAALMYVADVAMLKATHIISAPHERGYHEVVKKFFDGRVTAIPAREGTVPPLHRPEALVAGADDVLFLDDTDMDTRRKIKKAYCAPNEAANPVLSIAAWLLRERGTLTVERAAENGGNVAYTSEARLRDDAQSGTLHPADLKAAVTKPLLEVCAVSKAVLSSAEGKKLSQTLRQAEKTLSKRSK
# [9] = molecular target: T4, Tyrosyl-tRNA synthetase, putative (Trypanosoma cruzi (strain CL Brener)); assay: Trypanosoma cruzi tyrosyl tRNA synthetase (TcYRS) SOP; assay type: functional; conditions: 30 µM
# [10] = molecular target: Chromo domain-containing protein 1 (Saccharomyces cerevisiae (strain ATCC 204508 / S288c) (Baker's yeast)) (UniProt P32657); assay: ScCHD-1 Enzyme Inhibition Assay; assay type: functional; conditions: 30 µM; also: in the data most compounds retested in dose-response had high values
# Sequence of Chromo domain-containing protein 1 (Saccharomyces cerevisiae (strain ATCC 204508 / S288c) (Baker's yeast)) (P32657 whole entry, the tested form may be a part): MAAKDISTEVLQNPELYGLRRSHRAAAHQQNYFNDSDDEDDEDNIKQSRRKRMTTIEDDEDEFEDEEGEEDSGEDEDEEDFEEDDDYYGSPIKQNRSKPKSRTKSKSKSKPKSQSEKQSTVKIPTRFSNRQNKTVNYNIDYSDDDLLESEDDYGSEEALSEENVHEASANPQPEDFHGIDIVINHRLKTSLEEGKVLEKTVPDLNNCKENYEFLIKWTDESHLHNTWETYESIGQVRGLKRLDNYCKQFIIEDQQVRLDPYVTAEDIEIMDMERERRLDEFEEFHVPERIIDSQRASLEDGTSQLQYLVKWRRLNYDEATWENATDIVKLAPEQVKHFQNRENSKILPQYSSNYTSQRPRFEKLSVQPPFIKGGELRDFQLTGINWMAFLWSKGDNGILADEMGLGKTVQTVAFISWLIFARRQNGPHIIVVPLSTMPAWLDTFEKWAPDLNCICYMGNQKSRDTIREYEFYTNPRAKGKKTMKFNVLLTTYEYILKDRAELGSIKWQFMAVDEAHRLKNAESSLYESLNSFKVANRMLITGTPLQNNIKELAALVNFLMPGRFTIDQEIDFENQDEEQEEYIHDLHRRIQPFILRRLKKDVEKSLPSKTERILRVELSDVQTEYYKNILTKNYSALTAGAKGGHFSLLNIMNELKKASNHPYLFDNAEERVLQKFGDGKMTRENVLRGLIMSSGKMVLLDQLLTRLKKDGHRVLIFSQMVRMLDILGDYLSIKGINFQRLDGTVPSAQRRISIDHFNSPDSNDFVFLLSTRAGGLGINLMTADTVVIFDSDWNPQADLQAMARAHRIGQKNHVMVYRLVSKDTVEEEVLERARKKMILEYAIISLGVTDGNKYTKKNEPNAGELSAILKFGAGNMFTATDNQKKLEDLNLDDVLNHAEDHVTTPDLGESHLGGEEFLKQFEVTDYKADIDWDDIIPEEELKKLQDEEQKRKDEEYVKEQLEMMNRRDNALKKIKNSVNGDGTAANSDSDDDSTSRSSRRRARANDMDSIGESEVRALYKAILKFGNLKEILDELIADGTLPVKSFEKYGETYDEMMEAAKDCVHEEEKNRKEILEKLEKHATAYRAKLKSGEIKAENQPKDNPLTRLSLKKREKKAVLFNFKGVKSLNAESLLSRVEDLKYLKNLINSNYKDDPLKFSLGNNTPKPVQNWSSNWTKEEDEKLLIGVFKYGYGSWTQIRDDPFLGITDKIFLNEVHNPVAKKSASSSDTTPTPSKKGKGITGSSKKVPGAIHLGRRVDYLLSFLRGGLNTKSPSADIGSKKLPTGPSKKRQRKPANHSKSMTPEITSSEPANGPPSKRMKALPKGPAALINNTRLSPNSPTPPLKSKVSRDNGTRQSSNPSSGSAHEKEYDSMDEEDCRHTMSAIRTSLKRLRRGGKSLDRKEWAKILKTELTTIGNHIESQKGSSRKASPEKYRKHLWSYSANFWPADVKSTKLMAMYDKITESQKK
Structure (SMILES),Percent Effect [1] [%],Percent Effect [2] [%],Percent Effect [3] [%],Percent Effect [4] [%],Percent Effect [5] [%],Percent Effect [6] [%],Percent Effect [7] [%],Percent Effect [8] [%],Percent Effect [9] [%],Percent Effect [10] [%]
COc1ccc(C(=O)NCCCn2ccnc2)c(OC)n1,-2.17,24.7,1.39,3.75,0,10.6,11.6,6.76,22.5,-12.8
CCC1c2ccsc2CCN1C(=O)NCc1cc[nH]n1 (stereo not given),-7.17,7.69,-4.75,-4.79,0,7.25,21.4,2.39,6.02,-1.84
CCOCC1CC2(CCN(Cc3ccccn3)CC2)CO1 (stereo not given),-9.03,1.3,1.88,0.292,-2.83,11.7,-4.94,2.63,5.13,16.1
COc1cccc(CN2CCCC3(CCN(C(=O)[C@H]4CCCO4)C3)C2)c1 (stereo not given in full),-5.07,3.9,-0.211,-0.75,3.65,4.55,0.637,12.6,15,-10.7
CN1CCC/C1=N\S(=O)(=O)c1ccc(NC(=O)CCc2cccs2)cc1,2.31,20.8,5.99,2.05,12.1,5.79,16.7,7.84,28.2,-8.39
Cc1cnc(N2CCC3(CCN(CC4CC4)C3=O)CC2)nc1,-0.786,16.9,-3.91,-4.13,3.65,8.84,17.8,8.7,12.5,-11.4
Cc1cc(C)n(CC2CN(Cc3nc(-c4ccco4)no3)CCO2)n1 (stereo not given),-4.45,23.4,7.28,5.78,1.43,8.25,12.5,5.88,23.5,-11.8
Cc1cc(CN(C)C(=O)c2ccc(C(F)(F)F)nc2)no1,-1.51,-2.67,3.03,-3.61,3.1,1.27,-6.24,-1.58,5.13,14.8
c1cc(-c2nc(CN3CCn4c(nnc4C4CC4)C3)cs2)cs1,0.225,-23.1,-7.08,3.47,-1.64,5.55,21.9,2.39,8.43,5.73
CN(Cc1ccccc1)C(=O)c1nc(S(C)(=O)=O)n2ccccc12,-7.02,-92.3,-5.33,9.67,-1.23,1.96,5.84,1.44,13.2,-7.37
O=C(NCCc1coc(-c2ccc(F)cc2)n1)NC1CCC(O)CC1 (stereo not given),-5.41,21.3,5.86,5.82,-0.887,15.7,6.59,5.79,15.4,-15.6
CCCN1CCCn2nc(CNS(=O)(=O)c3cccc(C#N)c3)cc2C1,-7.29,8.11,11.2,1.84,2.45,19.4,9.83,6.92,21.9,95
